# Screening results as filed in PubChem.
# USP7 inh – inhibitors of human USP7 deubiquitinase | Q93009 | purified USP7, Ub-rhodamine cleavage fluorescence | inhibition, % at 20 µM | hit rate 0.3% among 47,000 | AID 1645854
# USP8 block – blocks human USP8 ubiquitin-rhodamine cleavage; P40818; purified USP8, Ub-rhodamine cleavage fluorescence, 30 min; inhibition, % at 20 µM; hit rate 4.2% among 47,000; AID 1645853
# UCHL1 block – blocks human UCHL1 ubiquitin-rhodamine cleavage. P09936. purified UCHL1, Ub-rhodamine cleavage fluorescence. inhibition, % at 20 µM. hit rate 0.2% among 47,000. AID 1645859
# Target sequence (P09936 whole entry, looked up): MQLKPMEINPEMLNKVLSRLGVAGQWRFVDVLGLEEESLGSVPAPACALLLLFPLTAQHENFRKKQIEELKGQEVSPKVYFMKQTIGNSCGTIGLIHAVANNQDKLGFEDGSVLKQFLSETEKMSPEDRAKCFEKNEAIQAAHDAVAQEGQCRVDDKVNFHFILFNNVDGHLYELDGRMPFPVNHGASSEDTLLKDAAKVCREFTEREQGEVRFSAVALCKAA
# USP10 inh – blocks human USP10 ubiquitin-rhodamine cleavage; AID 1645856; Q14694; purified USP10, Ub-rhodamine fluorescence, 60 min; hit rate 1.1% among 47,000; inhibition, % at 20 µM
# Active calls of the source: *. Sampled rows, rich in hits. Any-hit rate of the full collection: about 4.6%. Cut-off read from the data, not from the text of the source: active = inhibition above about 30%; inactive = the rest.
SMILES,USP7 inh,USP8 block,UCHL1 block,USP10 inh
O=C(NCC1(c2ccccc2)CCC1)c1nc2n(n1)-c1ccccc1S(=O)(=O)N2,10,-3,4,39*
CC(C)Cc1cc(-c2nnc3sc(-c4ccco4)nn23)n[nH]1,7,35*,10,10
O=C(Cn1cc(C(=O)c2ccccc2)c(=O)c2cc3c(cc21)OCCO3)Nc1ccc2c(c1)OCO2,-1,16,-3,9
O=C(Cn1c(=O)c2ccccc2n(CC(=O)Nc2cc(Cl)cc(Cl)c2)c1=O)NCc1ccco1,2,50*,0,35*
COc1ccc(CCNc2nc3c(-c4ccccc4)nnn3c3ccccc23)cc1OC,9,44*,3,22
CCN(CC)C(=O)C[C@@H]1CCN2C[C@@H]1CCCOc1ccc(N3CCOCC3)cc1CNCC2=O,0,-9,-1,-2
CC(=O)c1ccc(NC(=O)C2CCN(c3cncnc3N3CCCC3)CC2)cc1,-12,-3,1,1
COc1ccc2cc3c(nc2c1)OC(=O)N(Cc1ccccc1F)C3,10,37*,-1,3
CCOc1ccc(NC(=O)c2nc(N3CCOCC3)c3c(C)scc3n2)cc1,3,-141,1,3
Cc1cccc(/C=C/c2nc3ccc([N+](=O)[O-])cc3s2)c1,8,87*,7,4
Cc1ccc(CNCc2cc3c(-c4ccc(F)cc4)nn(-c4ccccc4)c3[nH]c2=O)cc1,-19,45*,-45,-5
O=C(Nc1ccc(F)cc1)N1CCC2(CC1)OC(C(=O)N1CCOCC1)Cn1ccnc12 (stereo not drawn),4,-58,0,-6
Cc1ccc(C(=O)NC(C(=O)OCC(=O)c2cc(C)n(-c3ccc4c(c3)OCO4)c2C)C(C)C)cc1 (stereo not drawn),7,52*,5,4
COc1ccc(Cl)cc1NC(=O)CSc1nnc(-c2ccoc2C)o1,-139,-2,3,1
Cc1ccc(C(=O)CCC(=O)OCC(=O)c2ccc3[nH]c(=O)[nH]c3c2)cc1,2,4,4,7
COc1ccc(NC(=O)CSc2nc(SC(C)C)nc3sc4c(c23)CC(C)(C)OC4)cc1,-3,-9,-3,-2
CCOc1ccc2c(c1)c(=O)c(C(=O)c1ccc(C)cc1)cn2CC(=O)Nc1ccc(OC)cc1,1,0,-2,16
Cc1ccc(-c2cc(C(F)F)n3ncc(C(=O)Nc4ccc5c(c4)OCO5)c3n2)cc1,0,47*,0,-1
COc1ccc(-n2c(=O)c3ccc(C(=O)NCCc4ccccc4)cc3n(CC(=O)NCc3ccco3)c2=O)cc1,-15,6,6,44*
Cc1ccc(NC(=O)Cn2c(C)cc(-c3nc(C4CC4)no3)c2C)c(F)c1,-11,-21,-10,-2
N#Cc1ccc(NC(=O)Nc2cccn(Cc3c(F)cccc3Cl)c2=O)cc1,-26,89*,5,-4
CNC(=O)c1cc2nc(N(C)C)n(-c3ccc(F)cc3)c2s1,-5,89*,5,-5
O=C(/C=C/c1cn(-c2ccccc2)nc1-c1cc2ccccc2o1)NCc1ccccc1F,-8,9,-11,-10
Cc1cccc(-n2nnc3c(=O)n(CC(=O)Nc4ccc5c(c4)OCCO5)cnc32)c1,6,8,-1,12
O=C(Nc1ccccc1)/C(=C/c1ccco1)n1nnnc1-c1ccccc1,3,6,0,-7
SMILES,USP7 inh,USP8 block,UCHL1 block,USP10 inh
O=C(Cc1nc(-c2ccccc2)n[nH]1)Nc1ccc(F)cc1F,-1,-1,-3,-5
c1cc(-c2noc(-c3ccoc3)n2)cc(-c2ccn[nH]2)c1,-7,-13,-6,-9
COc1cccc(NC(=O)Cn2c3ccccc3n3c(=O)cc(-c4ccccc4)nc23)c1,27,88*,3,49*
C[C@@H](c1ccccc1)N1C(=O)N[C@@H](CCC(=O)Nc2ccc3c(c2)OCO3)C1=O,0,52*,0,1
Cc1ccc(CNC(=O)c2c(O)c3ccccc3[nH]c2=O)cc1,10,40*,1,12
COc1c2nc3ccccc3oc-2cc(=O)c1OC,-13,58*,21,2
Cc1ccc(NC(=O)CSc2nnc(-c3n[nH]c4c3CCC4)n2N)cc1C,8,8,5,36*
CCOc1ccc2c(c1)c(=O)c(C(=O)c1ccc(C)cc1)cn2CC(=O)Nc1ccc(C)c(C)c1,59*,92*,16,66*
COc1cccc(-n2cnc3cc(C(=O)NC4CC4)ccc3c2=O)c1,-7,92*,11,2
COc1ccc(CCNC(=O)c2ccc3c(=O)n(-c4ccccc4OC)cnc3c2)cc1,0,-10,0,3
Cc1ccc(OC(C)C(=O)Nc2ccc3nsnc3c2)cc1C (stereo not drawn),-1,45*,3,0
N#Cc1c(-c2ccc3c(c2)OCO3)ccn2nc(-c3ccco3)nc12,-23,27,-8,-7
Cc1ccc(-c2ncc(C(=O)Nc3ccc(Cl)cc3)c(-c3ccncc3)n2)cc1,-37,28,-36,-4
Cc1ccc(NC(=O)Cn2cc(-c3nc(C4CC4)no3)ccc2=O)cc1C,7,11,2,16
O=C(CCC(=O)N(CC(=O)NC1CCCC1)Cc1ccccc1)Nc1ccccn1,-2,-1,-1,1
O=C(C1CCCC1)N1CCCC(c2ccnc(Nc3ccc(F)cc3)n2)C1 (stereo not drawn),-68,-9,0,1
CN(Cc1ccc2c(c1)OCO2)C(=O)c1nc(-c2ccccc2)n(-c2ccccc2)n1,4,-49,4,5
O=C1CC(c2cc3c(cc2Br)OCO3)c2cc3c(cc2N1)OCCO3 (stereo not drawn),2,4,3,40*
COCC1CN(C(=O)c2cccn2C)Cc2cn(C)nc21 (stereo not drawn),-3,-148,-7,-6
COC(=O)c1ccc2c(=O)n(CCCCCC(=O)NCCc3ccc(OC)c(OC)c3)c(=O)[nH]c2c1,6,46*,3,11
CC(=O)c1cccc(-c2cnc3sc(NCC4CCOCC4)nn23)c1,0,-3,6,6
Cc1cccc2sc(N(Cc3ccccc3)C(=O)CCNC(=O)c3ccc([N+](=O)[O-])cc3)nc12,9,4,4,7
Cc1sc2nc(SCC(=O)Nc3cccc(F)c3)n(Cc3ccco3)c(=O)c2c1C,3,4,2,0
O=C(CCCC(=O)c1ccccc1)Nc1ccc(O)cc1,2,35*,0,0
COc1ccccc1-n1cc(C(=O)c2cc(F)ccc2O)cc(C(C)=O)c1=O,-32,33*,-29,-9
SMILES,USP7 inh,USP8 block,UCHL1 block,USP10 inh
CS(=O)(=O)Nc1ccc2c(c1)ncn2CCc1ccccc1,3,20,2,1
O=C(Nc1cccc(Cl)c1)c1ncn2c1CNS(=O)(=O)c1ccccc1-2,-61,23,6,37*
Cc1cc(F)ccc1NC(=O)C1CCN(c2cnc(N3CCCCC3)nc2)CC1,-8,31*,-1,-4
Cc1ccc(NC(=O)c2ccc3nn(CC(=O)Nc4ccc(F)cc4F)c(=O)n3c2)cc1,17,57*,-1,3
CC(C)(C)c1nn(-c2ccc(Cl)cc2)c2[nH]c(=O)c(CNCCc3ccccc3)cc12,0,-5,-4,-2
CCOC(=O)c1noc2ncnc(NCc3cccc(OC)c3)c12,-4,70*,-1,3
